Reference: PubChem BioAssay (NCI)
This is part of a sample that, as a whole, favours compounds with a hit. Of some 79,000 tested, about 15% had one in any assay. Activity calls are given as the source filed them. Cut-off read from the data, not from the text of the source: active = growth inhibition above about 70%; inactive = the rest.

Experiment: NCI Yeast Anticancer Drug Screen. Data for the rad50 strain (AID 155);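 note: 0% = growth of vehicle-only cultures of the same strain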
Conditions: S. cerevisiae rad50 strain growth inhibition; at 50.0 µM; hits give high values
Method in brief: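 Genetically altered yeast (DNA repair pathway); compound treatment; growth inhibition vs vehicle ctrl.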

| SMILES | growth inhibition |
| --- | --- |
| CCCCCCCCCCCCCCC[N+](C)(C)C | 99.5% (active) |
| CC(=O)NNc1nc(C)c(C(/C=C/c2ccc(Cl)cc2)=N\NS(=O)(=O)c2ccc(C)cc2)s1 | 26.1% (inactive) |
| NCC(=O)Nc1ccc(C(=O)O)cc1 | 28.8% (inactive) |
| C=C1CCC2[C@@H](CCC3[C@]2(C)CCC[C@]3(C)C(=O)OC)[C@@H]1CC=O (stereo partly specified) | 11.4% (inactive) |
| COc1ccc(C2=CCCCc3cc(O)c(OC)cc32)cc1 | 93.9% (active) |
| CNC(=O)OCc1c(COC(=O)NC)c(-c2ccc(S(=O)(=O)c3ccccc3)cc2)n(C)c1C | -5.85% (inactive) |
| O=C1CC=NC(=S)N1 | -0.6% (inactive) |
| N#C/C(=C1/Sc2c(nc[nH]c2=O)N1c1ccccc1)c1nc2ccccc2[nH]1 | -34.6% (inactive) |
| C=C1C(=O)OC2C1C(OC(=O)/C(C)=C/C)CC1(C)C(=O)CCC(=C)C21 (stereo unspecified) | 38.3% (inactive) |
| O=C1OCCC1n1cc(F)c(=O)[nH]c1=O (stereo unspecified) | 3.15% (inactive) |
| CCC(C)(CC)OC(=O)c1ccc([N+](=O)[O-])cc1 | -0.35% (inactive) |
| C/C=C(\C)C(=O)OC1C2C(C)=CC(=O)C(O)C2(C)C2C3(O)OCC24C1OC(=O)C(OC(C)=O)C4C(C)C3O (stereo unspecified) | 91.9% (active) |
| Cc1cc(C)c2ccc(NN=O)nc2n1 | 11.4% (inactive) |
| C1CCSCCCCCSCCCCCSCCCCCSCC1 | 25.2% (inactive) |
| CC(=O)N(CN1C(=O)CCC1C(=O)O)c1ccccc1 (stereo unspecified) | 20.1% (inactive) |
| Cc1ccc(CN2CCOCC2)c(O)c1 | 18.9% (inactive) |
| CC1CCC/C1=C(/I)C(=O)c1ccccc1 (stereo unspecified) | 2.25% (inactive) |
| CN1CCCC2C3=CC=C4CC(O)CCC4(C)C3CCC21C (stereo unspecified) | 60.4% (inactive) |
| O=c1c2c(oc3cc(OCC4CO4)ccc13)CCC2 (stereo unspecified) | -0.4% (inactive) |
| COc1cc(/C=C/C=C2\CCC/C(=C\C=C\c3ccc(O)c(OC)c3)C2=O)ccc1O | 14.4% (inactive) |
| O=CN/C=C\c1cc(O)ccc1O | 3.1% (inactive) |
| O=C1NC(=O)N2CCCOC2C1c1ccccc1 (stereo unspecified) | 0.2% (inactive) |
| C=CCC(C)C(=O)NNC(=O)C(C)CC=C (stereo unspecified) | -11.8% (inactive) |

Experiment: NCI Yeast Anticancer Drug Screen. Data for the mec2-1 strain (AID 157)
Conditions: S. cerevisiae mec2-1 strain, at 50.0 µM, hits give high values
Method in brief: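 Readout is yeast growth inhibition, normalised to vehicle-treated controls, in the mec2-1 strain exposed to compound.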

| SMILES | growth inhibition |
| --- | --- |
| O=C1C(O)CCN1C1CCCCC1 (stereo unspecified) | -6.95% (inactive) |
| C[P+](C)(C)c1ccccc1 | 4% (inactive) |
| Cc1nc2c(SCc3ccccc3)ncnc2o1 | -9.5% (inactive) |
| BrC1(C2(Br)N(c3ccccc3)CCN2c2ccccc2)N(c2ccccc2)CCN1c1ccccc1 | -1.55% (inactive) |
| CCOC(=O)C(F)(F)C(F)(F)C(F)(F)F | -16.4% (inactive) |
| CC(=O)Nc1nc(NC(C)=O)c2nc(C)cnc2n1 | 20.6% (inactive) |
| CCOC(=O)NC(=O)c1cn(CC(=O)NCC(=O)NCC(=O)N2CCN(CCn3c(C)nc(C(N)=O)c3N)CC2)c(=O)[nH]c1=O | 8.9% (inactive) |
| Cc1cc(C)[n+]([O-])c(C)c1 | -8.85% (inactive) |
| CCN(CC)c1c(C)nnn1C1OC(COC(C)=O)C(OC(C)=O)C(OC(C)=O)C1OC(C)=O (stereo unspecified) | -10.9% (inactive) |
| C[Si](C)(/C(=C/COCc1ccccc1)CCOC1CCCCO1)c1ccccc1 (stereo unspecified) | -6.95% (inactive) |
| N#Cc1cnsc1 | 2.65% (inactive) |
| O=[N+]([O-])c1ccc(N/N=C/c2ccccn2)nc1 | -6.1% (inactive) |
| COC(=O)CCC(=O)NC1=C(NCc2ccccc2)C(=O)c2ccccc2C1=O | 12.8% (inactive) |
| CC1=CC(OC2CCCCO2)CC(C)(C)C1 (stereo unspecified) | -3% (inactive) |
| CCCCN(CCCC)CC(O)c1cc2ccc(Cl)cc2nc1-c1ccc(Cl)cc1 (stereo unspecified) | 41.7% (inactive) |
| COC(=O)NC(Nc1ccc(Cl)cc1Cl)(C(F)(F)F)C(F)(F)F | 6.7% (inactive) |
| S=c1c2ccccc2c(=S)n2n1CC=CC2 | 6.95% (inactive) |
| CCCCCCCCCCCCCCC[N+](C)(C)C | 99.3% (active) |
| CC(=O)NNc1nc(C)c(C(/C=C/c2ccc(Cl)cc2)=N\NS(=O)(=O)c2ccc(C)cc2)s1 | 2.9% (inactive) |
| NCC(=O)Nc1ccc(C(=O)O)cc1 | 17.1% (inactive) |
| C=C1CCC2[C@@H](CCC3[C@]2(C)CCC[C@]3(C)C(=O)OC)[C@@H]1CC=O (stereo partly specified) | 10.2% (inactive) |
| COc1ccc(C2=CCCCc3cc(O)c(OC)cc32)cc1 | 96.7% (active) |
| CNC(=O)OCc1c(COC(=O)NC)c(-c2ccc(S(=O)(=O)c3ccccc3)cc2)n(C)c1C | -3.85% (inactive) |
